# In the library only some 3.4% were active in any assay of this set; here they are far more common.
# GPR151 ag = human GPR151 activation; Q8TDV0; PathHunter beta-arrestin GPR151 cells, luminescence; activation, % at 11.2 µM; 650,000 compounds, 1% hits; in the data active = activation above about 4.9%
# Target sequence (Q8TDV0 whole entry, looked up): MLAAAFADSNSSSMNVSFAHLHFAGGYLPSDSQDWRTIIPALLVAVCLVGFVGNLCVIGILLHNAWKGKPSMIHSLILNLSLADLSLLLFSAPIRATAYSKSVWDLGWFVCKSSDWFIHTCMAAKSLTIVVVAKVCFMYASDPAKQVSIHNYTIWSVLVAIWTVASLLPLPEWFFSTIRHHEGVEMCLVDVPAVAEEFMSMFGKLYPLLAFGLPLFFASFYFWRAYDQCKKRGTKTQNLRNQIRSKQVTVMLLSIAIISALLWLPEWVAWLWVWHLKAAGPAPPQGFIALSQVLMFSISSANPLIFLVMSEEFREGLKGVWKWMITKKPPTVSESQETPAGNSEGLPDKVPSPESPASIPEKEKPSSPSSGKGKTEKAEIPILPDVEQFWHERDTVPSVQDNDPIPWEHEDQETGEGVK
# MITF inh = human MITF inhibition, primary screen; O75030; AlphaScreen MITF homodimerization, bead proximity signal; inhibition, % at 2.6 µM; 650,000 compounds, 0.91% hits; AID 1259374; in the data active = inhibition above about 50%
# FBW7 activator = human FBW7 E3 ligase activation, primary screen | AlphaScreen FBW7–phospho-cyclin E peptide binding, activator screen | normalized activity (activation), % at 26.1 µM | 650,000 compounds, 0.13% hits; in the data active = normalized activity above about 1.9%;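 also: purified mutant Fbw7 with reduced substrate affinity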
# TEAD-YAP block = TEAD-YAP interaction inhibition; HEK-TIYL cells, TEAD-Gal4/YAP UAS-luciferase luminescence; inhibition, % at 9.12 µM; 640,000 compounds, 1.4% hits; in the data active = inhibition above about 32%
# A number is an active result; n = inactive; x = no result given.
SMILES,GPR151 ag,MITF inh,FBW7 activator,TEAD-YAP block
Cc1cccc(N2CCN(C(=O)c3cc(S(=O)(=O)N4CCCC4)cn3C)CC2)c1C,n,n,n,58
CC(C)(C)C(=O)COc1ccc2c(C(F)(F)F)cc(=O)oc2c1,n,n,n,n
COc1ccc(N2C(N)=C(C#N)C(c3ccccc3)C3=C2CCCC3=O)cc1 (configuration not stated),n,n,n,44.1
COc1ccc(/C=C/C(=O)Nc2ccccc2F)cc1,n,n,n,80
COc1ccc2cc(-c3csc(N)n3)ccc2c1,n,n,n,32
Cc1oc(-c2ccc(Cl)cc2)nc1CSCC(=O)N1CCC2(CC1)OCCO2,n,n,n,38
Oc1ccc(-c2cnc3ccc(NCc4cccs4)nn23)cc1,n,n,n,62
COc1ccc2c(Cn3cnc4cc([N+](=O)[O-])ccc4c3=O)cc(=O)oc2c1,n,n,n,64
Cc1ccc(N2C(=O)c3ccc([N+](=O)[O-])cc3C2=O)cc1I,n,n,n,n
Cn1c(=O)cc(N2CCN(c3cccc(Cl)c3)CC2)[nH]c1=O,n,n,n,38
CCn1c(SCC(=O)Nc2ccc(OC)cc2)nnc1-c1cccs1,n,n,n,n
CSc1ccc(CN2CCCC(CNC(=O)c3cccnc3)C2)cc1 (configuration not stated),n,n,n,n
COc1cc(Nc2nccn3c(-c4ccc(Cl)cc4)cnc23)cc(OC)c1OC,n,n,n,n
O=C(C1CCN(c2ccc(N3CCOCC3)nn2)CC1)N1CCc2ccccc2C1,n,n,n,n
COc1cccc(NC(=O)[C@H]2O[C@@H]3OC(C)(C)O[C@@H]3[C@H]3OC(C)(C)O[C@H]32)c1,n,n,n,n
O=S(=O)(NCC1CCCO1)c1ccc(NS(=O)(=O)c2ccc(F)cc2)cc1 (configuration not stated),n,n,n,n
CCOc1cccc(CN2CCN(Cc3ccccc3F)C(CCO)C2)c1O (configuration not stated),n,n,n,n
CCCNC(=O)c1csc(Nc2cccc(N(C)C)c2)n1,n,n,n,n
COc1ccc(/C=C/C(=O)Nc2ncc(Cc3cccc(C(F)(F)F)c3)s2)cc1,n,n,n,n
N#Cc1c(NC(=O)c2cccnc2Cl)oc(-c2ccco2)c1-c1ccco1,n,n,n,n
Cc1ccc2sc(-c3ccc(N)cc3)nc2c1,n,n,n,87
COc1ccc(C(=O)Nc2nc3c(Cl)cccc3s2)c(OC)c1,n,n,n,78
CC(=O)c1cccc(NC(=O)/C(=C/c2ccc([N+](=O)[O-])cc2)NC(=O)c2ccc(C(C)(C)C)cc2)c1,n,n,n,n
COc1ccc(NS(=O)(=O)c2ccc(S(=O)(=O)N3CCOCC3)cc2)cc1,n,n,n,n
OCCNc1nc(Nc2ccncn2)nc2c1ncn2C1CCCCC1,n,n,n,n
SMILES,GPR151 ag,MITF inh,FBW7 activator,TEAD-YAP block
CC1CCN(Cc2ccc([N+](=O)[O-])cc2)CC1,n,n,n,n
Cc1ccccc1N1C(=O)CN(C(=O)c2ccc(-n3ccnc3)cc2)CC1C (configuration not stated),n,n,n,n
COc1cc(C(=O)NN=C(C2CC2)C2CC2)cc(OC)c1OC,n,n,n,59
Cc1ccc(-n2c(SCc3cc(=O)n4ccccc4n3)nc3n[nH]c(C)c3c2=N)cc1Cl,n,n,n,n
CC(C)N(CCNC(=O)c1ccc2nc(Nc3ncccn3)sc2c1)C(C)C,n,n,n,n
O=C(CN1C(=O)C2C3C=CC(C4CC34)C2C1=O)N1CCC(c2ccncc2)CC1 (configuration not stated),n,n,n,50
COc1ccc(Cl)cc1NC(=O)Cn1nnc(C(=O)NCc2cccs2)c1N,n,n,n,45.4
COc1ccc(N(C)S(=O)(=O)c2cc(Br)cc3c2N(C(C)=O)CC3)c(OC)c1,n,n,n,56.1
CCN(CC)c1nc(Nc2ccc(-n3ccnc3)cc2)nc(Nc2cc(OC)c(OC)c(OC)c2)n1,n,n,n,74.7
CCCC(=O)NC(c1ccccc1OC)c1ccc2cccnc2c1O (configuration not stated),n,n,n,76
Cc1ccc(-c2cc3c(nn2)-c2ccccc2C3=O)cc1,n,n,n,81.3
Cc1ccccc1-n1c(=S)sc2c1nc(SCc1nc3ccccc3[nH]1)n1c3ccccc3nc21,n,n,n,n
CC[n+]1ccc(/C=C2\C=Cc3cc(C)ccc3N2C)cc1,n,n,n,58
COc1ccc(Br)c(C(=O)Nc2cc(C(=O)NCc3cccc(Cl)c3)ccc2N2CC3CC(C2)c2cccc(=O)n2C3)c1 (configuration not stated),n,n,n,n
Oc1ccc(/C=C/c2ccc3ccccc3n2)cc1,n,n,n,85
COc1cccc(/C=N/Nc2ncnc3nc[nH]c23)c1,n,n,n,47.5
COc1cc(CCN2C(=O)N[C@@H](c3cccc(C(F)(F)F)c3)C(C(C)=O)=C2C)cc(OC)c1OC,n,n,n,x
COC(=O)c1ccc(NC(=S)NCc2nc3ccccc3n2C)cc1,n,n,n,n
COC(=O)c1cc2c(cc1NC(=O)c1cccc3c1SCCC3=O)OCO2,n,n,n,51
Cc1ccc(C2=Nn3c(nnc3-c3ccccc3C)SC2)cc1,n,n,n,60
CCOC(=O)C1=C(C)NC2=C(C(=O)CCC2)C1c1coc2ccc(Cl)cc2c1=O (configuration not stated),n,n,2.3,n
Cc1ccc(NC(=O)Cc2cccs2)c(Br)c1,n,n,n,n
